Results as given in the supplement of paper PMC6555819.

Key:
Assay in all cases: PBM binding z-score (relative to random genomic background probes); higher = stronger binding; sequences stand for … in GC…GCGATTGACAGCGTAGAATGAAGG
[1] = tested on: PPARg:RXRa DBDmut IVT, anti-RXR (DBD mutation: RXRa K156A/R161A, NR concentration 270 nM, RXRa partner concentration 90 nM)
Outline: (§1)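 Ligand-free nuclear receptor dimers were applied to custom Agilent 4×180K protein-binding microarrays whose double-stranded probes carried direct-repeat seeds, single-nucleotide variants, half-site ablations and random human genomic background sequences in 34-nt variable regions. Incubation lasted 1 h. Binding z-scores were computed against the random background probes from regression-normalized fluorescence.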

[2] = tested on: PPARg:RXRa IVT, anti-PPARg (NR concentration 270 nM, RXRa partner concentration 90 nM)
Outline: as §1

[3] = tested on: PPARg DBDmut:RXRa IVT, anti-PPARg (DBD mutation: PPARg1 K132A/R137A, NR concentration 270 nM, RXRa partner concentration 90 nM)
Outline: as §1

[4] = tested on: PPARg DBDmut IVT, anti-PPARg (DBD mutation: PPARg1 K132A/R137A, NR concentration 270 nM)
Outline: as §1

[5] = tested on: PPARg homodimer (NR concentration 180 nM)
Outline: as §1

[6] = tested on: PXR:RXRa (NR concentration 270 nM, RXRa partner concentration 90 nM)
Outline: as §1

[7] = tested on: PXR homodimer (NR concentration 270 nM)
Outline: as §1

[8] = tested on: RARa:RXR (NR concentration 270 nM, RXRa partner concentration 90 nM)
Outline: as §1

[9] = tested on: RARa homodimer (NR concentration 270 nM)
Outline: as §1

[10] = tested on: RARb:RXRa (NR concentration 270 nM, RXRa partner concentration 90 nM)
Outline: as §1

Sequence	PBM binding z-score [1]	PBM binding z-score [2]	PBM binding z-score [3]	PBM binding z-score [4]	PBM binding z-score [5]	PBM binding z-score [6]	PBM binding z-score [7]	PBM binding z-score [8]	PBM binding z-score [9]	PBM binding z-score [10]
CAAACTAGGTCACGAAAAGTCAAAGTCGAATGAC	8	9.2	4.41	4.13	2.52	2.27	0.426	3.44	0.939	4.58
TAGCCTAGCTCAGATCGGGCCAGTATACGCTATA	-0.922	-0.645	-0.837	-1.92	-1.79	-1.09	-1.09	-1.21	-1.25	-1.89
ATCTCTAGGTAAGACTCAGTTCTGTGAAGAACGC	1.91	0.663	0.175	0.855	0.76	0.28	0.287	0.274	1.02	-0.117
CGAACTAGGTCATCCAGGATAGTGAATACATTGA	7.97	8.31	1.76	1.58	1.43	1.54	0.608	2.18	1.13	3.78
TCGTGTAGGTTAGTCGGGGCATTCAGCCAACATA	2.15	1.92	-0.257	-0.153	0.862	0.845	0.707	0.886	0.866	0.996
TAGCCTAGGGCATGGGCCAGTATACCACGCGAAC	-0.924	0.59	-0.344	-0.519	-0.284	-0.477	-0.557	0.0195	-0.519	1.33
GCGGCTAGGTCAACTGATGGTCAGCTAAAGCTCG	3.34	3.06	-0.724	-1.01	1.76	1.59	-0.666	2.84	-0.107	4.36
ATCACTAGGTAAAAGTTCAGTGAATCCCGAGGAT	3.38	4.52	1.04	1.36	1.02	2.08	1.55	1.9	1.02	2.49
CGCCCAAGGTCATAGGAGGTCAGTGAAGACAGAT	2.88	4.26	-0.0879	-0.0436	3.59	6.51	3.76	5.06	1.63	5.45
TCGAGTAGGTTACCAATGGAGCATTCAGCTTTCT	3.08	2.37	-0.0505	-0.361	-0.556	-0.0122	-0.741	-0.35	-0.787	0.629
TTACCAGGGTGAGCTGAGGTCGTTGATCCAACTC	0.596	1.4	-1.02	-0.726	0.323	5.42	0.925	2.13	-0.657	1.24
CCTGCTAGGTCATTGTCAGCTAATCTACAGTATG	4.13	3.2	0.372	0.337	0.865	1.12	-0.0805	1.77	0.00948	3.55
ATCTTTAGGTAAAGATAGTTCAGTGAATGCAAAT	0.996	0.866	1.02	1.16	0.255	1.01	0.329	0.518	1.15	0.913
